# Measured values as given in PubChem BioAssay.
# Unmarked numbers belong to inactive results. The source made the active and inactive calls.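 Rule for the calls, unless noted: active = mean duplicate potentiation above the buffer control mean plus 5 SD of buffer wells; inactive = the rest.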
# How the values were obtained:
# [1] = thallium flux activation in parental CHO cells, counter-screen for KCNQ1 potentiator project (AID 493006;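 active = duplicate-averaged activation above buffer control mean plus 5 SD of those controls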;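 for activation: fluorescence ratio of max minus min over baseline after K+ and Tl+ depolarization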); conditions: parental CHO-K1 cells, FluxOR thallium flux, at 10 µM; hits give high values
# [2] = biological target: Potassium voltage-gated channel subfamily KQT member 1 (Homo sapiens) (UniProt P51787); experiment: KCNQ1 potassium channel potentiators, confirmation, FluxOR thallium flux, CHO cells, duplicates (AID 493007;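 active = potentiation averaged over duplicate wells exceeding buffer-only control mean by more than 3 SD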;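 for outcome: cells depolarized by a potassium plus thallium sulfate stimulus after compound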;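 for potentiation: 0% = buffer-only wells and 100% = R-L3 activator control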); conditions: KCNQ1 cell line, FluxOR thallium flux fluorescence, at 10 µM; hits give high values, % of reference activator effect, buffer zero
# Sequence of Potassium voltage-gated channel subfamily KQT member 1 (Homo sapiens) (P51787 whole entry, looked up): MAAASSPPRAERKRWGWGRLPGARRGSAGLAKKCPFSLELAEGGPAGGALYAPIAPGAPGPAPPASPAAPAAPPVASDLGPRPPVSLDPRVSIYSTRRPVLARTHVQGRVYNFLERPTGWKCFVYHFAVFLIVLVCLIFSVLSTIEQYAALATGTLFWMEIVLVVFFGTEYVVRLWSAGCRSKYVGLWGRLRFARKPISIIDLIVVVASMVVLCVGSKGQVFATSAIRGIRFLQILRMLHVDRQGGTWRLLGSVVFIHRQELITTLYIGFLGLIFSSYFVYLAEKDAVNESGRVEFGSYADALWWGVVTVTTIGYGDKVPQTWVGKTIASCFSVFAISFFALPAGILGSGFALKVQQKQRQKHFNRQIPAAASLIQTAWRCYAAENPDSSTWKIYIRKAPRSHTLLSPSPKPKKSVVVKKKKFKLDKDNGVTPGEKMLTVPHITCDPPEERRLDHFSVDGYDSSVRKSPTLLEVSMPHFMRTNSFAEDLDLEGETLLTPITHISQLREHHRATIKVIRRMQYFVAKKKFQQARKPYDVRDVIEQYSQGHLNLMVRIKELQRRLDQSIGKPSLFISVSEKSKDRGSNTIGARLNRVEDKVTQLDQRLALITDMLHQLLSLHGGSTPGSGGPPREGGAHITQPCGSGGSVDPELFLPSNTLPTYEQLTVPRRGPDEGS
# [3] = biological target: Potassium voltage-gated channel subfamily KQT member 2 (Rattus norvegicus) (UniProt O88943); experiment: rat KCNQ2 channel potentiation, selectivity assay for KCNQ1 potentiator project, KCNQ2-CHO-K1 cells (AID 493009); conditions: FluxOR thallium flux fluorescence, at 10 µM; hits give high values, scaled: buffer 0, activator control 100;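 note: assay conditions were tuned for KCNQ1 rather than KCNQ2 modulators; signal is max minus min fluorescence divided by baseline after thallium stimulus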
# Sequence of Potassium voltage-gated channel subfamily KQT member 2 (Rattus norvegicus) (O88943 whole entry, looked up): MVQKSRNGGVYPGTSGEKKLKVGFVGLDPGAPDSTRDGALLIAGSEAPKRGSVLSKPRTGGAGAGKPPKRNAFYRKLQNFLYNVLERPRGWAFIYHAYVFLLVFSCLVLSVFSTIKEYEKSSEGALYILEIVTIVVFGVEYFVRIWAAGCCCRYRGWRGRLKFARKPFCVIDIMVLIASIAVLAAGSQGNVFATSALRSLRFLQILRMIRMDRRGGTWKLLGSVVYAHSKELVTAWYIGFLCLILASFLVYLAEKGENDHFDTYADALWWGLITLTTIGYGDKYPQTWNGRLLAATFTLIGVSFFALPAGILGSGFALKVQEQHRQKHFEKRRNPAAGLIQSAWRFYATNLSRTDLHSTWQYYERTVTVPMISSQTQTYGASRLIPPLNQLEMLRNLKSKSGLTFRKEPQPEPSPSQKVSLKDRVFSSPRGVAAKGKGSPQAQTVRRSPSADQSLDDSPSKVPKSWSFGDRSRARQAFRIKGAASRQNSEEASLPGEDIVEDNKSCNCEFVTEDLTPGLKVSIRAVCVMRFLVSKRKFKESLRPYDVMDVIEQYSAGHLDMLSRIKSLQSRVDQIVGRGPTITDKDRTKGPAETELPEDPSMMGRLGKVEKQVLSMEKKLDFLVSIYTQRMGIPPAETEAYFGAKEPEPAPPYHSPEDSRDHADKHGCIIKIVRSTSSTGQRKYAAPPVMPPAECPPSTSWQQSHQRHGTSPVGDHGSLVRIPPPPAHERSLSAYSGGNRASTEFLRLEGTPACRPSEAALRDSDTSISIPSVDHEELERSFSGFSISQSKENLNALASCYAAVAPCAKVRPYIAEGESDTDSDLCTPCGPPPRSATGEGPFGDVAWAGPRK
# [4] = biological target: Potassium voltage-gated channel subfamily KQT member 1 (Homo sapiens) (UniProt P51787); experiment: KCNQ1 channel current potentiators, confirmation, orthogonal assay for KCNQ1 potentiator project, IonWorks patch clamp, KCNQ1-CHO cells (AID 493184;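 active = current rise at least 3 SD above the untreated control mean in each of two repeat wells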); conditions: automated patch clamp current, at 10 µM; hits give high values
SMILES,activation [1],potentiation [2],potentiation [3],outcome [4],outcome [1],outcome [2],outcome [3]
CCN(CC)C(=S)NC(=O)c1ccc(OC)c(Br)c1,209% (active),63.5% (active),209% (active),inactive,,,
COc1cccc(C2=NOC(C(=O)NCc3cccs3)C2)c1 (configuration not stated),,,,inactive,inactive,inactive,inactive
COc1ccccc1NC(=O)C(=O)NNC(=O)COc1ccc2ccccc2c1,442% (active),174% (active),555% (active),inactive,,,
CC(C)CSC1=NSC2=NC(=O)/C(=C\c3cccs3)C(=N)N12,,,,inactive,inactive,inactive,inactive
CC1CCN(C(=S)NC(=O)c2cccs2)CC1,143% (active),28.5% (active),186% (active),inactive,,,
CC1(C)CC2CC(C)(CN2C(=S)NC(=O)c2ccccc2Cl)C1 (configuration not stated),341% (active),154% (active),426% (active),inactive,,,
S=c1nc(-c2ccc(Br)cc2)[nH]c2ccccc12,572% (active),188% (active),538% (active),inactive,,,
O=C(NCc1ccccc1)C(=O)NCC1CCCN1S(=O)(=O)c1cccs1 (configuration not stated),,,,inactive,inactive,inactive,inactive
Cc1nc2ccccc2c(N)c1C(=O)/C=C/c1ccccc1,,,,inactive,inactive,inactive,inactive
CC(C)Cn1c(=O)c(C(=O)N/N=C/c2cccc(F)c2)c(O)c2ccccc21,,,,inactive,inactive,inactive,inactive
O=C(Nc1nc2c(Br)cc(Br)cc2c(=O)s1)C1CCC1,192% (active),29% (active),176% (active),inactive,,,
O=C(CCn1c(=O)sc2ccccc21)NCc1ccco1,,,,inactive,inactive,inactive,inactive
CC(=O)Nc1cc(NC(C)=O)cc(C(=O)OC(C)C(=O)Nc2ccc(S(=O)(=O)N3CCCC3)cc2)c1 (configuration not stated),224% (active),54% (active),216% (active),inactive,,,
Cc1ccc(S(=O)(=O)N2CCCC(C(=O)Nc3ccc(C(=O)O)cc3)C2)cc1Cl (configuration not stated),,,,inactive,inactive,inactive,inactive
CCOCC(=O)Nc1ccc2c(c1)N(S(=O)(=O)c1cccs1)CCC2,,,,inactive,inactive,inactive,inactive
O=C1c2ccccc2NC(c2ccccc2O)N1O (configuration not stated),248% (active),82% (active),262% (active),inactive,,,
O=c1c(O)c(-c2cccs2)oc2ccc(Cl)cc12,570% (active),128% (active),553% (active),inactive,,,
CC(C)C(=O)Nc1c(O)c2ccccc2[nH]c1=O,,,,inactive,inactive,inactive,inactive
CCOC(=O)c1c(NC(=S)NCC2CCCO2)sc(C)c1C (configuration not stated),,,,inactive,inactive,inactive,inactive

SMILES,activation [1],potentiation [2],potentiation [3],outcome [4],outcome [1],outcome [2],outcome [3]
O=C(NCCN1CCOCC1)[C@H](Cc1ccccc1)N1C(=O)c2ccccc2C1=O,,26% (active),155% (active),inactive,inactive,,
CC(C)c1nc(Cl)c(C#N)c2c1CCC2,,,,inactive,inactive,inactive,inactive
O=C(NC(=S)Nc1ccccc1Br)c1ccco1,,,,inactive,inactive,inactive,inactive
O=C(NC(=S)N1CCN(c2ccccc2)CC1)c1ccccc1,226% (active),71% (active),281% (active),inactive,,,
CCC/C=N/NC(=O)c1[nH]c2c([N+](=O)[O-])cccc2c1C,,,,inactive,inactive,inactive,inactive
COc1ccc(OC)c(-c2cc(C(=O)N3CCN(c4ccccc4)CC3)no2)c1,,,,inactive,inactive,inactive,inactive
O=C(NC(=S)N(CCCCO)C1CCCCC1)c1sc2ccccc2c1Cl,368% (active),192% (active),392% (active),inactive,,,
COc1cc(NS(=O)(=O)c2ccc(NC(=S)NC(=O)c3sc4cc(F)ccc4c3Cl)cc2)nc(OC)n1,144% (active),,,inactive,,inactive,inactive
COc1ccccc1-c1nc(C#N)c(N2CC(C)CC(C)C2)o1 (configuration not stated),,,,inactive,inactive,inactive,inactive
C=CCn1c(=S)[nH]c2ccc(Br)cc2c1=O,208% (active),51% (active),200% (active),inactive,,,
NC(=O)COC(=O)c1ccccc1Nc1ccc(SC(F)F)cc1,,26% (active),147% (active),inactive,inactive,,
Cc1ccc(-c2nc3c(Cl)cc(Cl)cc3c(=O)n2O)cc1,828% (active),414% (active),820% (active),inactive,,,
O=C(NNc1ncc(C(F)(F)F)cc1Cl)c1c(Cl)cccc1Cl,,,,inactive,inactive,inactive,inactive
N#C/C=C1/NC(=O)c2ccccc2S1,138% (active),22.5% (active),166% (active),inactive,,,
S=C1NC2(CCCCC2)Cc2ccccc21,,,,inactive,inactive,inactive,inactive
CCCc1ccc2oc(C(=O)N(C)CCn3ccnc3C)c(C)c2c1,,,,inactive,inactive,inactive,inactive
CC1CCCCC1NC(=S)NC(=O)c1cccs1 (configuration not stated),181% (active),100% (active),300% (active),inactive,,,
CCN(CC)c1ccc(/C=N/Nc2nc3ccccc3[nH]2)c(O)c1,,,,inactive,inactive,inactive,inactive
CN1c2ccccc2C(O)=C(C(=S)Nc2ccc(Cl)cc2)S1(=O)=O,139% (active),,146% (active),inactive,,inactive,
